Experimental data taken from PubChem BioAssay AID1159580 (chemical genetic matrix, 2015).
Hit rate of the full screen: of about 5,500 compounds, about 2,000 (36%) were called active. Another 18% or so got no clear call; they are omitted. No stated cut-off is given here; in the data, active means normalized growth mostly below about 0.91 (no sharp cut-off); inconclusive means no clear call, values can overlap the other calls; inactive means mostly above about 0.92. The list shows a part of the results.

Experiment: chemical genetic growth profiling, strain panel (AID 1159580);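 further: tested at 20 µM; growth read once vehicle control cultures reached saturation at 30 °C; 1 = growth at the plate median or of vehicle wells; lower values mean less growth of the strain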
Details: S. cerevisiae deletion strains, growth OD

Measured: normalized growth

O=c1c(-c2ccc(O)cc2)coc2c(C3O[C@H](CO)[C@@H](O)[C@H](O)[C@H]3O)c(O)ccc12 (stereo not given in full)
inactive: locus YAL021C, strain ccr4, hits give low values 1.01 | locus YAL026C, strain drs2, hits give low values 0.991 | locus YAL030W, strain snc1, hits give low values 0.982 | locus YBL061C, strain skt5, hits give low values 0.977 | locus YBR009C, strain hhf1, hits give low values 0.957 | locus YBR023C, strain chs3, hits give low values 0.991 | locus YBR171W, strain sec66, hits give low values 0.977 | locus YBR231C, strain swc5, hits give low values 0.979 | locus YBR279W, strain paf1, hits give low values 0.985 | locus YCL011C, strain gbp2, hits give low values 0.968 | locus YCL016C, strain dcc1, hits give low values 0.991 | locus YCL061C, strain MRC1, hits give low values 0.994 | locus YCL069W, strain vba3, hits give low values 0.973 | locus YCR088W, strain abp1, hits give low values 0.996 | locus YDL005C, strain med2, hits give low values 0.978 | locus YDL040C, strain nat1, hits give low values 0.977 | locus YDR001C, strain nth1, hits give low values 0.978 | locus YDR069C, strain doa4, hits give low values 1 | locus YDR137W, strain rgp1, hits give low values 0.995 | locus YDR159W, strain sac3, hits give low values 0.933 | locus YDR195W, strain ref2 0.951 | locus YDR297W, strain sur2, hits give low values 0.978 | locus YDR334W, strain swr1, hits give low values 0.973 | locus YDR335W, strain msn5, hits give low values 0.987 | locus YDR392W, strain spt3, hits give low values 0.876 | locus YEL003W, strain gim4, hits give low values 0.979 | locus YEL037C, strain rad23, hits give low values 0.973 | locus YEL061C, strain CIN8 (second series), hits give low values 0.974 | locus YER015W, strain faa2, hits give low values 0.993 | locus YER016W, strain bim1, hits give low values 0.989 | locus YER111C, strain swi4, hits give low values 0.98 | locus YER155C, strain BEM2 (second series), hits give low values 0.947 | locus YFR010W, strain ubp6, hits give low values 0.977 | locus YGL167C, strain pmr1, hits give low values 0.965 | locus YGL173C, strain kem1, hits give low values 0.977 | locus YGL227W, strain vid30, hits give low values 0.982 | locus YGL240W, strain doc1, hits give low values 0.957 | locus YGL253W, strain hxk2, hits give low values 0.982 | locus YHR013C, strain ard1, hits give low values 0.921 | locus YHR027C, strain rpn1, hits give low values 0.987 | locus YHR030C, strain SLT2, hits give low values 0.957 | locus YHR079C, strain IRE1, hits give low values 0.976 | locus YHR142W, strain chs7, hits give low values 1.04 | locus YJL092W, strain hpr5, hits give low values 0.992 | locus YJL095W, strain BCK1 (second series), hits give low values 0.987 | locus YJL095W, strain BCK1, hits give low values 0.973 | locus YJL115W, strain asf1, hits give low values 0.98 | locus YJL129C, strain trk1, hits give low values 0.997 | locus YJL154C, strain vps35, hits give low values 0.972 | locus YJL164C, strain tpk1, hits give low values 0.999 | locus YJL166W, strain qcr8, hits give low values 0.98 | locus YJL187C, strain SWE1, hits give low values 0.977 | locus YJR066W, strain TOR1, hits give low values 0.898 | locus YKL160W, strain elf1, hits give low values 1.04 | locus YKR026C, strain gcn3, hits give low values 0.982 | locus YKR091W, strain srl3, hits give low values 0.98 | locus YLL001W, strain dnm1, hits give low values 0.99 | locus YLL026W, hits give low values 0.993 | locus YLL041C, strain sdh2, hits give low values 0.992 | locus YLR027C, strain aat2, hits give low values 0.965 | locus YLR113W, strain HOG1, hits give low values 1 | locus YLR221C, strain rsa3, hits give low values 0.985 | locus YLR258W, strain gsy2, hits give low values 0.982 | locus YLR262C, strain YPT6 (second series), hits give low values 0.997 | locus YLR320W, strain mms22, hits give low values 0.988 | locus YLR342W, strain FKS1, hits give low values 0.974 | locus YLR357W, strain rsc2, hits give low values 0.957 | locus YLR370C, strain arc18, hits give low values 0.981 | locus YLR384C, strain iki3, hits give low values 0.975 | locus YML120C, strain ndi1, hits give low values 0.995 | locus YMR058W, strain fet3, hits give low values 0.969 | locus YMR125W, strain sto1, hits give low values 0.954 | locus YMR129W, hits give low values 0.962 | locus YMR205C, strain PFK2, hits give low values 0.941 | locus YMR231W, strain pep5, hits give low values 0.985 | locus YNL071W, strain lat1, hits give low values 0.979 | locus YNL183C, strain NPR1, hits give low values 0.91 | locus YNL209W, strain ssb2, hits give low values 0.984 | locus YNL248C, strain rpa49, hits give low values 1.03 | locus YNL322C, strain KRE1 (second series), hits give low values 0.982 | locus YNR049C, strain mso1, hits give low values 0.973 | locus YOR001W, strain rrp6, hits give low values 1.01 | locus YOR070C, strain gyp1, hits give low values 0.983 | locus YOR080W, strain dia2, hits give low values 0.98 | locus YOR083W, strain WHI5, hits give low values 1.06 | locus YOR106W, strain vam3, hits give low values 1.01 | locus YOR231W, strain MKK1, hits give low values 0.96 | locus YOR265W, strain rbl2, hits give low values 0.989 | locus YOR270C, strain vph1, hits give low values 0.969 | locus YOR290C, strain snf2, hits give low values 0.921 | locus YPL051W, strain arl3, hits give low values 1.01 | locus YPL078C, strain atp4, hits give low values 1.01 | locus YPL106C, strain sse1, hits give low values 0.93 | locus YPL240C, strain hsp82, hits give low values 1.01 | locus YPL256C, strain CLN2, hits give low values 0.979
